Source: PMC7819943, “Rice protein-binding microarrays: a tool to detect cis-acting elements near promoter regions in rice”
The full ranking holds about 68,000 sequences; the median of “fluorescence intensity (a.u.)” is about 9,100, and the highest 2% start at about 16,000. The entries come from a sample that favours the highest values as a whole.

Each sequence was assayed against OsWRKY34 (Oryza sativa, UniProt Q0JBA9 1-250) (assay: protein-binding microarray (RPBM); PBS, 2% BSA, 51.3 ng/ul salmon testes DNA, 50 uM zinc acetate, 200 nM TF, 25 C, 1 h; high values mean tight binding). Details: protein: recombinant; tags: N-terminal polyhistidine and DsRed monomer fusion (pET32a); label: CyDye5-dUTP incorporated in the synthesized complementary strand; 3' TTTTT single-stranded linker to array surface; dsDNA, one strand shown.
OsWRKY34, sequence (Q0JBA9 entry or part of it): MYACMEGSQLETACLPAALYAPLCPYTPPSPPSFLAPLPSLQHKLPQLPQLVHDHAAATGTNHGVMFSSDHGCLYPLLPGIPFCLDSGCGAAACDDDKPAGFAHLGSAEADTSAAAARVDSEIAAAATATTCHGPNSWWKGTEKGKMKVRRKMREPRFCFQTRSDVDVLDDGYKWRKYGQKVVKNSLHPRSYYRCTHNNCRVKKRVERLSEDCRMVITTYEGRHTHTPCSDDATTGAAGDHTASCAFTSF
Summary of the method: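 The binding signal is fluorescence intensity per array feature (arbitrary units). Readings came from an Axon 4000B scanner after a washed, 2% BSA-blocked, double-stranded custom Agilent array had been incubated for 1 h at 25 °C with 200 nM protein and 50 µM zinc acetate. The protein was a Ni–NTA-purified transcription factor fused N-terminally to polyhistidine and DsRed, expressed in E. coli BL21-CodonPlus.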

| Sequence | binding signal |
| --- | --- |
| TATCCGATCCATGGCGTTCTCTTGAGTCCAGAGAGTATTTCGGAGTCACCTAGTGCAG | 8460 fluorescence intensity (a.u.) |
| CTCTGTGTTGTTTTTGGCATGTGTTTGATATTTGGAGTTCCGGAGTCACCTAGTGCAG | 16600 fluorescence intensity (a.u.) |
| GTCGTTGACTTTTTAACCACAACGTTTGACCATTCGTCTTCGGAGTCACCTAGTGCAG | 21800 fluorescence intensity (a.u.) |
| TATTGGAACTATTACGACCACATGCTCTCTTCCTACTCTCCGGAGTCACCTAGTGCAG | 9770 fluorescence intensity (a.u.) |
| ACAGGAGAGTGATTACTTTTGCATTATTAATTGATGTTGTCGGAGTCACCTAGTGCAG | 8400 fluorescence intensity (a.u.) |
| AATCTGTGGGCAGGGGCGGCGACGTCGGCGGGCGAGGGCTCGGAGTCACCTAGTGCAG | 8660 fluorescence intensity (a.u.) |
| ATCCCGTTGCGTCCCATTTTCCTCGCCCTCGTCGCTAGTTCGGAGTCACCTAGTGCAG | 11200 fluorescence intensity (a.u.) |
| CCGTTTCAAAATATTTGACACCGTTGACTTTTTAGTACGTCGGAGTCACCTAGTGCAG | 26800 fluorescence intensity (a.u.) |
| ATTTTTTTTCTAGTCAAACTTTGTTAAGTTTGACCAAAATCGGAGTCACCTAGTGCAG | 9790 fluorescence intensity (a.u.) |
| ATTTTTTTCGGTTTGGTTGATTTTATTGAGTTACATTTACCGGAGTCACCTAGTGCAG | 10900 fluorescence intensity (a.u.) |
| GATCCGCGGCGCGGGTGGGGTTGTGGGGCGGGCGGAGATGCGGAGTCACCTAGTGCAG | 19200 fluorescence intensity (a.u.) |
| GTCGTCGTCTTCGTCTCGAGTTCTTGGTTGGTTGGATCTACGGAGTCACCTAGTGCAG | 19400 fluorescence intensity (a.u.) |
| TTTCTACACCCTGTAGATCCTTGGACCCACATGCAGACCACGGAGTCACCTAGTGCAG | 8730 fluorescence intensity (a.u.) |
| CGAGAAGGGGATGGGGAGGAGGAGAGGGAGCGGGAGAGGGCGGAGTCACCTAGTGCAG | 10100 fluorescence intensity (a.u.) |
| CATCTGTCTCTGGATCTCTGCATATCTCCTCTTCTGTGATCGGAGTCACCTAGTGCAG | 17200 fluorescence intensity (a.u.) |
| GTGCATGTGTAGGGAGGGCACAATGGAGGGGTGTTTTTTTCGGAGTCACCTAGTGCAG | 15000 fluorescence intensity (a.u.) |
| CACGTCGCCTCGTTTCTTGCCTCGCCGCTCGTCACTCGGCCGGAGTCACCTAGTGCAG | 9810 fluorescence intensity (a.u.) |
| TAAGGTTTCTTCTGGGATCATTACATATACCTATATGGTTCGGAGTCACCTAGTGCAG | 8100 fluorescence intensity (a.u.) |
| ATTTCCCCTGAACTCTACGTTTACAGGTTATGGTTATCTCCGGAGTCACCTAGTGCAG | 8350 fluorescence intensity (a.u.) |
| TGGTGTAGGGTTATGATTGGATGAGTAGTGGAGGTAGGTACGGAGTCACCTAGTGCAG | 9780 fluorescence intensity (a.u.) |
| CTATCGCCACCTTTTGCCTTGATTTCTCCTTATTGCTAAACGGAGTCACCTAGTGCAG | 14600 fluorescence intensity (a.u.) |
| CATGATCGCTGTGCACCTTCTGAATCATCTCTTCAATGGCCGGAGTCACCTAGTGCAG | 9780 fluorescence intensity (a.u.) |

| Sequence | binding signal |
| --- | --- |
| TTGTTGGGTGCTGAATTGCTGATGTGGTGGGGTGACATGACGGAGTCACCTAGTGCAG | 12500 fluorescence intensity (a.u.) |
| TTTTCAACCTTATATTGTCATTGTCCGTCAACTTGGCTTGCGGAGTCACCTAGTGCAG | 8970 fluorescence intensity (a.u.) |
| TTTTTTGTTTTTTCTTTGAATTCTTTCCTTACGATTTTTGCGGAGTCACCTAGTGCAG | 13400 fluorescence intensity (a.u.) |
| AACTTGAGCGTTGACCGCTTTGACTCCTCTTCTTTCTCCACGGAGTCACCTAGTGCAG | 24900 fluorescence intensity (a.u.) |
| ATACAACTTCGTCTGGCGCCCTCAATCGATCTCGCTCTATCGGAGTCACCTAGTGCAG | 9870 fluorescence intensity (a.u.) |
| TGTGAGTAGTTTGTGGTTGGGAGTGTAACGGGTGGGGTGGCGGAGTCACCTAGTGCAG | 16900 fluorescence intensity (a.u.) |
| GTATTTTCGATTGTTTACACTATAATTAGACTGTTTTATACGGAGTCACCTAGTGCAG | 8600 fluorescence intensity (a.u.) |
| TGCGAGTTCGTCGCCGCCTCCGCCGATCTCCATCAGGCGACGGAGTCACCTAGTGCAG | 9610 fluorescence intensity (a.u.) |
| TGTGCCTGCCGACTCGCCCACGCAACTCCGACTCTTTCCTCGGAGTCACCTAGTGCAG | 13500 fluorescence intensity (a.u.) |
| TATCATTATGTCCGAACGGTATACCTTCTTGTATCATTTCCGGAGTCACCTAGTGCAG | 11200 fluorescence intensity (a.u.) |
| TTGGTTTGTATTGCGTTGTTTTGCACTTTTGTTTGTTGTGCGGAGTCACCTAGTGCAG | 8300 fluorescence intensity (a.u.) |
| TCCTGTGTTTTTTCTGTGTTTTGCAATCCTCTGTTTTACACGGAGTCACCTAGTGCAG | 10900 fluorescence intensity (a.u.) |
| ATTGTTATGTTCCTTTGTTTTCTTATAAATATAATTTAATCGGAGTCACCTAGTGCAG | 9560 fluorescence intensity (a.u.) |
| ACTTGTATTCTTCCTCGTCTTCCTCTTCTGTATTTCTGGTCGGAGTCACCTAGTGCAG | 8140 fluorescence intensity (a.u.) |
| CTCTTCATTTTTTTAATAGATAGCGTCGTTGACTTTTGAACGGAGTCACCTAGTGCAG | 14800 fluorescence intensity (a.u.) |
| TGTTAACTTTTTAGTACGTGTTTGACTATTCGTTTTATTCCGGAGTCACCTAGTGCAG | 12800 fluorescence intensity (a.u.) |
| GTCACCCTTCACCACGGCCATCTTCTCCTCGCTCGCCGTCCGGAGTCACCTAGTGCAG | 11200 fluorescence intensity (a.u.) |
| TATCTTATCAGGTCTCGTCTTCTTTAATCCAACCCTTGTTCGGAGTCACCTAGTGCAG | 8680 fluorescence intensity (a.u.) |
| CCTCACATCTTCTTCTTCATCTCCCTGTCTCTGTCTCTGTCGGAGTCACCTAGTGCAG | 13500 fluorescence intensity (a.u.) |
| ATATACATAAGCTTCTCGTGCACACACAAACTAACATAAACGGAGTCACCTAGTGCAG | 8610 fluorescence intensity (a.u.) |
| GGGAGTAGTATTGATTTGACCATCGTTGACCAAGAATAAGCGGAGTCACCTAGTGCAG | 17400 fluorescence intensity (a.u.) |
